Screening results deposited in PubChem BioAssay by National Center for Advancing Translational Sciences (NCATS).
Hits are enriched below; roughly 21% of the tested compounds scored in any of these assays.
Shiga inhibitor – inhibitors of Shiga toxin in Vero cells. Vero cells, Shiga toxin protein synthesis inhibition reporter. 290,000 compounds, 9.2% hits. inhibition, % at 38.7 µM. AID 2315; in the data active means inhibition mostly above about 28%, no sharp cut-off; inactive means mostly below about 43%; further: 0% is about no effect
Pf growth 96h – P. falciparum growth inhibition at 96 hours; P. falciparum luciferase reporter growth, 96 h; AID 504834; Potency, µM (titrated, usually from 28.7 µM), for the others: at the highest dose activity change, negative = inhibition, actives largely listed as inhibitors; 320,000 compounds, 6.9% hits; further: potency means the concentration at half of the fitted maximal effect; on the % scale 0 is the no-effect control and ±100 the full control effect
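Plates of compound plus infected erythrocytes (2% hematocrit, 0.05% parasitemia final) incubate 96 hours, 37 C, 5% CO2. Detection reagent added; reduced luminescence from the parasites' luciferase reporter flags inhibition.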
NS1 function inh – blocks influenza NS1 protein function. 270,000 compounds, 0.4% hits. AID 2326. Potency, µM (highest dose often 46.1 µM), for the others: top-dose activity, positive = more growth; calls by dose curve; further: potency means the concentration at half of the fitted maximal effect; actives are rising curves; nearly all actives have a fitted effect of over 50% in size
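A cell-based growth assay was used: compounds that relieve NS1-induced slow growth of budding yeast raise OD600. Assay medium was yeast nitrogen base with ammonium sulphate and -URA supplement, pH 6.0, with 2% galactose.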
Pf growth 48h – inhibits P. falciparum growth in the first generation, 48 h; P. falciparum luciferase growth in erythrocytes, 48 h; Potency, µM (doses to about 28.7 µM), without a hit: top-dose activity change, negative = inhibition, most hits filed as inhibitors; 310,000 compounds, 5.9% hits; further: potency means the concentration at half of the fitted maximal effect; on the % scale 0 is the no-effect control and ±100 the full control effect
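Growth was read as firefly luciferase luminescence after a 48 h, 37 C, 5% CO2 exposure of compounds to reporter-bearing P. falciparum cultures (0.1% parasitemia, 2% hematocrit final) in Albumax-supplemented RPMI 1640.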
Giardia FBPA inh – inhibitors of Giardia lamblia fructose-1,6-bisphosphate aldolase; 290,000 compounds, 0.71% hits; Potency, µM (doses to about 59.6 µM), inactives show at the top dose activity, negative = inhibition, hits mostly inhibitors; A8B2U2; purified Giardia FBPA; further: potency means the concentration at half of the fitted maximal effect; on the % scale 0 is the no-effect control and ±100 the full control effect; nearly all actives have a fitted effect of over 55% in size
Target sequence (A8B2U2 whole entry, looked up): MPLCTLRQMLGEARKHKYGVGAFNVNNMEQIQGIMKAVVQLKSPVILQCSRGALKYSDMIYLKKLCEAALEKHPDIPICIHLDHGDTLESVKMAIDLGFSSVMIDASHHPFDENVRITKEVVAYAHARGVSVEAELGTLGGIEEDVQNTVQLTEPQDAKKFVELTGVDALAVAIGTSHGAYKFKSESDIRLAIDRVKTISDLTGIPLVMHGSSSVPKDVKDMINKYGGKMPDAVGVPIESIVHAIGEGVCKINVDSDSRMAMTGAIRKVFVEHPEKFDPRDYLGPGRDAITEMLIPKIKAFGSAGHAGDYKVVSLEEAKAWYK
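40 nM FBPA preincubated 10 min at RT with compound (up to 57.5 uM final), then substrate plus GAPDH/TPI/NAD/arsenate coupling and diaphorase/resazurin added. Fluorescence read after 20 min at RT, 525/598 nm.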
CHX counter – counter-screen for Shiga toxin inhibitors: cycloheximide protein synthesis inhibition. cell reporter, cycloheximide protein synthesis inhibition counterscreen. max response, %. 300,000 compounds, 12% hits; in the data active means max response mostly above about 13%, no sharp cut-off; inactive means mostly below about 14%; further: read at 38.3 µM for the half of the compounds with a filed dose; 0% is about no effect
The depositor's hits bear a star; i = inactive; u = inconclusive; x = not tested or not shown. Unless noted, the call rests on the fitted dose curve; in most records, active means well fitted curve in the direction sought with a large enough effect; inconclusive means small, poorly fitted or top-dose-only effect, or another doubt; inactive means no such curve, though single readings can be large; an effect the other way counts as inactive or inconclusive.

SMILES	Shiga inhibitor	Pf growth 96h	NS1 function inh	Pf growth 48h	Giardia FBPA inh	CHX counter
c1ccc(-c2cccc(N3CC[C@@]4(CCCNC4)C3)c2)cc1	x	x	x	x	-3.4%	x
Cc1ccc(CN2CC(C(=O)N(C)CC(=O)Nc3cccc(F)c3)CC2=O)cc1 (stereo unspecified)	-1.7	5.4%	10.3%	u	x	-2.9
COc1ccccc1CNC(=O)C1CCN(S(=O)(=O)c2cccc([N+](=O)[O-])c2)CC1	-4.9	9.2%	-11.7%	-3.7%	9.6%	-2.1
Cc1c2cnn(CC(=O)O)c(=O)c2c(C)n1Cc1ccccc1	-12.6	-88.8%	1.9%	x	4.8%	-8.3
Cc1cc(N2C(=O)C3CCCN3C2c2cccc(Cl)c2)no1 (stereo unspecified)	2.2	4.65µM*	1.9%	8.9%	0.8%	-2.4
Cc1cccc(NC(=S)NNC(=O)c2csc(C)c2)c1	22.3*	183.7%	-23.5%	163.1%	12.8%	24.0*
Cc1ccc(/C=C2\SC(=S)N(CCCC(=O)Nc3ccc(O)cc3)C2=O)cc1	38.8*	5.6%	-2.1%	u	3.6%	18.3*
CN(C)c1cccc(C(=O)OCC(=O)Nc2ccccc2Cl)c1	42.1*	-6.7%	x	14.4%	-10.9%	21.8
CC(C)CN(C(=O)c1ccc2c(c1)OCCO2)c1c(N)n(Cc2ccccc2)c(=O)[nH]c1=O	x	-0.7%	x	u	x	x
O=C(CN1C(=O)NC2(CCCC2)C1=O)Nc1cc(Cl)ccc1N1CCOCC1	x	2.2%	x	u	x	x
Cn1cncc1C#Cc1c(C=O)n(C)c2ccccc12	x	u	x	11.7µM*	x	x
CCc1ccc(-c2cc3c(=O)n(CC(=O)NCCCN4CCN(CC)CC4)nc(C)n3n2)cc1	3.3	-22.4%	5.0%	u	-2.2%	10.6
CC(C)c1ccc(C(=O)Nc2ccc(CN3CCOCC3)cc2)cc1	54.5*	u	-5.1%	4.3%	10.0%	23.4*
COc1ncccc1C(=O)N1CCCC(C(=O)c2cc(F)ccc2F)C1 (stereo unspecified)	-6.7	-3.8%	2.3%	0.0%	2.3%	1.6
O=C(c1cccs1)N1CCCC(N2CCN(c3cccc(C(F)(F)F)c3)CC2)C1 (stereo unspecified)	-6.8	-12.5%	-30.0%	u	x	-0.9
O=C(/C=C\Nc1ccc2c(c1)OCO2)c1ccc2c(c1)OCO2	94.6*	23.7%	-5.4%	106.2%	-0.7%	29.2*
Cc1ccc(C(C(=O)NC2CCCCC2)N(CC2CCCO2)C(=O)CCCC(=O)Nc2ccccn2)cc1 (stereo unspecified)	-14.7	u	-5.2%	u	11.6%	0.6
CCc1nc2ccccc2nc1N1CCN(S(=O)(=O)c2c(C)cc(Cl)cc2C)CC1	-9.7	-5.5%	3.7%	-10.7%	1.4%	1.3
COC(=O)C1=C(c2ccc(F)cc2F)C[C@@H]2CC[C@H]1N2C(=O)NC1CCCCC1	x	35.4%	x	20.2%	x	x
COC(=O)C1=NNC2(C)C(=O)N(c3ccc(C)cc3)C(=O)C12 (stereo unspecified)	13.8	31.7%	0.8%	90.8%	3.1%	2.9
COC(=O)c1ccc(NC(=O)CNS(=O)(=O)c2cccs2)cc1	31.7	x	-5.3%	-12.1%	2.0%	18.6*
Cc1ccsc1/C=N/NC(=O)c1ccc(-n2cccc2)cc1	65.6*	-46.6%	7.5%	u	3.5%	32.6*
O=C1c2cc([N+](=O)[O-])ccc2-c2ccc3c4ccc5c6c(ccc(c7ccc1c2c73)c64)C(=O)c1cc([N+](=O)[O-])ccc1-5	x	x	2.6%	x	x	x
CCOCCOC(=O)c1ccc(NC(=O)C2COc3ccccc3O2)cc1 (stereo unspecified)	37.9	u	-23.6%	18.8%	1.0%	22.4*
O=C(c1ccncc1)c1nccn1-c1ccccn1	-12.0	13.1µM*	1.5%	-6.1%	2.8%	-9.6
SMILES	Shiga inhibitor	Pf growth 96h	NS1 function inh	Pf growth 48h	Giardia FBPA inh	CHX counter
CC(=O)c1sc2nc(C)c3c(c2c1N)CCCC3	54.9	2.1%	-10.8%	14.8%	-7.0%	20.8*
O=c1cc(CSc2nnc(COc3cccc4ccccc34)o2)c2ccccc2[nH]1	-2.9	11.7µM*	0.9%	79.4%	1.5%	0.6
COCC(=O)Nc1ccccc1C(=O)Nc1ccc(OC)cc1	50.7*	24.0%	-0.9%	91.6%	-6.2%	22.0*
CCn1c(Cc2ccccc2)nnc1SCC(=O)c1c(N)n(C2CC2)c(=O)[nH]c1=O	x	9.28µM*	x	u	x	x
COc1ccc(C(C(=O)NCC2CCCO2)N(C(=O)c2snc(C(N)=O)c2N)c2ccccc2C)cc1OC (stereo unspecified)	-13.6	34.0%	28.7%	11.7µM*	-3.3%	9.0
COc1cc(-c2ccc3c(=O)c4ccccc4n(C)c3c2)cc(OC)c1OC	16.0	4.65µM*	-59.1%	u	0.8%	10.7*
COc1ccccc1NS(=O)(=O)c1cc(NC(=O)c2cccs2)ccc1N1CCOCC1	-5.2	u	-49.3%	9.28µM*	-5.9%	-1.7
C[C@H](O)Cc1cn(-c2cc3cc(C#Cc4ccsc4)ccc3oc2=O)nn1	x	23.8%	x	9.7%	x	x
COc1ccc(NC(=O)CN2CCN(CC(=O)Nc3ccccc3OC)CC2)c(OC)c1	-9.1	31.8%	-3.5%	-4.7%	1.4%	-2.2
O=C(Oc1ccc(C(=S)N2CCOCC2)cc1)c1ccccc1F	-6.0	-14.8%	-1.5%	1.6%	-4.0%	-1.7
O/N=C/c1ccccc1OCc1ccc(Cl)cc1	63.1*	146.4%	-108.7%	98.5%	1.7%	43.8*
N#Cc1cn(CC(=O)N2CCCC2)c2ccccc12	-6.6	-29.1%	-6.0%	12.4%	-3.3%	-4.4
O=C(Cn1cnc([N+](=O)[O-])c1)c1ccc(Cl)cc1	x	67.5%	x	25.5%	x	x
COc1cccc(NC(=O)CN(C)C(C)C(=O)Nc2ccc(S(=O)(=O)N3CCOCC3)cc2)c1 (stereo unspecified)	-16.2	4.65µM*	-44.8%	5.22µM*	-1.4%	4.7
Cc1ccc(NC(=O)c2ccc3c(c2)OCO3)cc1Cl	90.4*	u	-57.0%	36.6%	-0.8%	45.3*
COc1ccc(C2c3[nH]c4ccccc4c3CCN2CCCn2cccn2)c(C)c1C (stereo unspecified)	-25.4	11.7µM*	-3.4%	u	-7.4%	-0.2
COc1cc(CNCCc2ccccc2F)ccc1OCC(=O)N1CCCCC1	1.3	13.1µM*	x	-27.2%	2.3%	-3.5
CCCn1c(N)c(C(=O)CSc2nnc(N)s2)c(=O)[nH]c1=O	x	u	x	-7.6%	x	x
CC(=O)NC12CC3CC(C1)CC(C(=O)Oc1ccc(N(C)S(=O)(=O)c4cc(C)ccc4C)cc1)(C3)C2	x	13.1µM*	x	u	x	x
COc1ccc(C(C)=O)cc1CSc1nc2cc(C(=O)O)ccc2c(=O)n1Cc1ccccc1	-1.9	-32.5%	u	-0.5%	27.6%	-4.3
COc1ccc(NS(=O)(=O)c2cccc(C(=O)NNC(=O)CN3C(=O)NC(C)(C)C3=O)c2)cc1	x	23.0%	x	10.3%	x	x
c1ccc2c(CN3CCCCCCC3)c[nH]c2c1	-7.8	x	-10.7%	u	-13.6%	-0.1
